Each sequence was assayed against GST-Hu-p50 (Homo sapiens, UniProt P19838 7-356) (assay: protein-binding microarray (PBM); PBM: ~300 nM protein, 6 mM HEPES pH 7.8, 80 mM KCl, 0.5 mM EDTA, 0.5 mM EGTA, 6% glycerol, 35 ng/ul poly-dIdC, 1% milk, 1 h, room temperature; Ap Aiptasia and Nv Nematostella (sea anemones) / Co Capsaspora / Aq Amphimedon (sponge) / Dm Drosophila / Hu human; RHD is the Rel homology domain; high values mean tight binding). Details: dsDNA, one strand shown.
Sequence of GST-Hu-p50 (P19838 7-356): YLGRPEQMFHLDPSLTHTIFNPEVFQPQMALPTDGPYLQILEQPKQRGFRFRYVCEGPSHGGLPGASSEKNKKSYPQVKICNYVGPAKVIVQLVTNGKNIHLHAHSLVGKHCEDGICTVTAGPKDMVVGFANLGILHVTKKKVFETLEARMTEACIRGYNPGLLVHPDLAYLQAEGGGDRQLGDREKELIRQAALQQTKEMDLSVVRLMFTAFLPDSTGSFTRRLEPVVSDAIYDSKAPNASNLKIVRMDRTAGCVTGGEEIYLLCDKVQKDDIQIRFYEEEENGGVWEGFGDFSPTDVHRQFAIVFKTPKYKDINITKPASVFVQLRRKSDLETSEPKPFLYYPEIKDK

Sequence	binding signal [z-score]
CCGATTAACATCAGGGGAAATGATGATGTTAATCGGGTCTTGATTCGCTTGACGCTGCTG	5.37
CCGATTAACATCACAACTTCCCCTGATGTTAATCGGGTCTTGATTCGCTTGACGCTGCTG	6.13
CCGATTAACATCACGGGGATTTATGATGTTAATCGGGTCTTGATTCGCTTGACGCTGCTG	6.63
CCGATTAACATCAGGGACTCCCCTGATGTTAATCGGGTCTTGATTCGCTTGACGCTGCTG	6.03
CCGATTAACATCAGGGAATTACCTGATGTTAATCGGGTCTTGATTCGCTTGACGCTGCTG	5.8
CCGATTAACATCAGGGGGCAATATGATGTTAATCGGGTCTTGATTCGCTTGACGCTGCTG	3.82
CCGATTAACATCACCCACCCCCCTGATGTTAATCGGGTCTTGATTCGCTTGACGCTGCTG	3.99
CCGATTAACATCAAGGGAGTCCCTGATGTTAATCGGGTCTTGATTCGCTTGACGCTGCTG	3.72
CCGATTAACATCACTTATCCCCCTGATGTTAATCGGGTCTTGATTCGCTTGACGCTGCTG	4.19
CCGATTAACATCAGGACTCCCCCTGATGTTAATCGGGTCTTGATTCGCTTGACGCTGCTG	6.59
CCGATTAACATCAGCATCCCCCCTGATGTTAATCGGGTCTTGATTCGCTTGACGCTGCTG	5.05
CCGATTAACATCAAAAAGTCCCCTGATGTTAATCGGGTCTTGATTCGCTTGACGCTGCTG	7.85
CCGATTAACATCAACAAAATCCCTGATGTTAATCGGGTCTTGATTCGCTTGACGCTGCTG	2.65
CCGATTAACATCAAGGGGGTTTCTGATGTTAATCGGGTCTTGATTCGCTTGACGCTGCTG	7.39
CCGATTAACATCAAAAATCCCCCTGATGTTAATCGGGTCTTGATTCGCTTGACGCTGCTG	8.05
CCGATTAACATCAGACATTCCCCTGATGTTAATCGGGTCTTGATTCGCTTGACGCTGCTG	5.51
CCGATTAACATCAGTATTTCCCATGATGTTAATCGGGTCTTGATTCGCTTGACGCTGCTG	2.64
CCGATTAACATCAGGACATTCCCTGATGTTAATCGGGTCTTGATTCGCTTGACGCTGCTG	3.21
CCGATTAACATCAGGGGTATTACTGATGTTAATCGGGTCTTGATTCGCTTGACGCTGCTG	3.9
CCGATTAACATCAATACTTCCCCTGATGTTAATCGGGTCTTGATTCGCTTGACGCTGCTG	6.19

Sequence	binding signal [z-score]
CCGATTAACATCAAATAATACCCTGATGTTAATCGGGTCTTGATTCGCTTGACGCTGCTG	4.35
CCGATTAACATCAAATTTCCCACTGATGTTAATCGGGTCTTGATTCGCTTGACGCTGCTG	4.02
CCGATTAACATCAGGGGGAAAAATGATGTTAATCGGGTCTTGATTCGCTTGACGCTGCTG	7.07
CCGATTAACATCAAGGGGGATTATGATGTTAATCGGGTCTTGATTCGCTTGACGCTGCTG	7.48
CCGATTAACATCAAGGGGGATTCTGATGTTAATCGGGTCTTGATTCGCTTGACGCTGCTG	7.71
CCGATTAACATCAAGGGGGTTTATGATGTTAATCGGGTCTTGATTCGCTTGACGCTGCTG	7.21
CCGATTAACATCAGAGACCCCCCTGATGTTAATCGGGTCTTGATTCGCTTGACGCTGCTG	3.87
CCGATTAACATCAAGGGGGAATATGATGTTAATCGGGTCTTGATTCGCTTGACGCTGCTG	6.95
CCGATTAACATCAAGGGGAATAATGATGTTAATCGGGTCTTGATTCGCTTGACGCTGCTG	5.62
CCGATTAACATCAATTCTCCCCCTGATGTTAATCGGGTCTTGATTCGCTTGACGCTGCTG	6.9
CCGATTAACATCAGGGGGGAATATGATGTTAATCGGGTCTTGATTCGCTTGACGCTGCTG	6.79
CCGATTAACATCAGGATTACCCATGATGTTAATCGGGTCTTGATTCGCTTGACGCTGCTG	1.83
CCGATTAACATCAACGAATTCCCTGATGTTAATCGGGTCTTGATTCGCTTGACGCTGCTG	3.08
CCGATTAACATCACGTTTTCCCCTGATGTTAATCGGGTCTTGATTCGCTTGACGCTGCTG	5.96
CCGATTAACATCAACGGATTCCCTGATGTTAATCGGGTCTTGATTCGCTTGACGCTGCTG	1.77
CCGATTAACATCAGGGAAATCTATGATGTTAATCGGGTCTTGATTCGCTTGACGCTGCTG	4.1
CCGATTAACATCAGGGGAAAGTATGATGTTAATCGGGTCTTGATTCGCTTGACGCTGCTG	5.75
CCGATTAACATCAGGATTTACCCTGATGTTAATCGGGTCTTGATTCGCTTGACGCTGCTG	3.39
CCGATTAACATCAAGGGAACTCCTGATGTTAATCGGGTCTTGATTCGCTTGACGCTGCTG	2.28
CCGATTAACATCACGGGAAAATCTGATGTTAATCGGGTCTTGATTCGCTTGACGCTGCTG	3.87
